# Values joined by “and” are separate entries in the source; they are usually repeats but may differ in a detail not shown here. Identical values can stand only once. More than one record can exist for a structure, and the calls need not agree. Active and inactive are the calls of the source. How the source made its calls: active means hit-call score of the fitted dose curve at least 0.9, where 1 is the maximum; inactive means score below 0.9.
# Assays:
# [1] = target: Transcription factor E2F1 (Homo sapiens) (UniProt Q01094); assay: ATG_E2F_CIS: Attagene CIS-FACTORIAL HepG2 Assay for human E2F Transcription Factor 1 (AID 2282935); settings: HepG2 Attagene cis-reporter, E2F reporter RNA transcripts; actives raise or lower the signal
# How it was run: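 HepG2 cells transiently transfected with multiplexed cis-element reporter units, dosed for 24 h. Reporter mRNA measured by RT-PCR, 6-FAM primer-extension labeling, HpaI digestion and capillary electrophoresis; bidirectional fit versus DMSO baseline.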
# [2] = ATG_E_Box_CIS: Attagene CIS-FACTORIAL HepG2 Assay for human Enhancer Box (E-box) (AID 2282936); settings: HepG2 E-box cis-reporter transcription, actives raise or lower the signal
# How it was run: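 HepG2 cells transiently transfected with multiplexed cis-element reporter units sensing endogenous transcription factor activity; 24 h compound exposure. Reporter mRNA measured by RT-PCR, 6-FAM primer extension, HpaI digestion and capillary electrophoresis; bidirectional fit versus DMSO.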
# [3] = ATG_M_61_CIS: Attagene CIS-FACTORIAL HepG2 Assay for M61 Transcription Factor (Internal Marker) (AID 2282937); settings: HepG2 Attagene CIS-FACTORIAL M61 internal marker reporter; actives raise or lower the signal
# How it was run: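 HepG2 cells transiently transfected with multiplexed cis-promoter reporter units reporting endogenous transcription factor activity, measured 24 h after dosing. Reporter mRNA quantified by RT-PCR and capillary electrophoresis; bidirectional fit against DMSO baseline.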
# [4] = ATG_EGR_CIS: Attagene CIS-FACTORIAL HepG2 Assay for human Early Growth Response 1 (EGR1) (AID 2282938); settings: HepG2 Attagene CIS-FACTORIAL EGR reporter mRNA; actives raise or lower the signal
# How it was run: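 HepG2 cells transiently transfected with cis-element-driven multiplexed reporter units, dosed for 24 h. EGR1-element reporter mRNA quantified by RT-PCR, 6-FAM labelling, HpaI digestion and capillary electrophoresis; bidirectional fit versus DMSO.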
# [5] = ATG_M_19_CIS: Attagene CIS-FACTORIAL HepG2 Assay for M19 Transcription Factor (Internal Marker) (AID 2282939); settings: HepG2 Attagene CIS-FACTORIAL M19 internal marker reporter; actives raise or lower the signal
# How it was run: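 HepG2 cells transiently transfected with cis-regulated multiple reporter transcription units were dosed for 24 h; reporter mRNA was quantified by RT-PCR, 6-FAM primer-extension labelling, HpaI digestion and capillary electrophoresis, with bidirectional fitting against DMSO baseline.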
# [6] = ATG_ERE_CIS: Attagene CIS-FACTORIAL HepG2 Assay for Estrogen Response Element (ERE) (AID 2282940); settings: HepG2 ERE cis-reporter, Attagene RNA transcript; actives raise or lower the signal
# How it was run: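 HepG2 cells transiently transfected with cis-promoter-driven multiplexed reporter transcription units report endogenous TF activity. After 24 h compound exposure, reporter mRNA is quantified by RT-PCR with capillary electrophoresis fluorescence; bidirectional fitting versus DMSO baseline.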
# [7] = ATG_Ets_CIS: Attagene CIS-FACTORIAL HepG2 Assay for human Erythroblast Transformation Specific (ETS) (AID 2282941); settings: HepG2 ETS cis-reporter transcription, actives raise or lower the signal
# How it was run: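 Human HepG2 hepatoma cells were transiently transfected with promoter-driven reporter constructs and treated for 24 hours. Reporter transcripts were quantified by RT-PCR with fluorescent primer extension; bidirectional curve fitting used DMSO as reference.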
# [8] = target: Hepatocyte nuclear factor 3-beta (Homo sapiens) (UniProt Q9Y261); assay: ATG_FoxA2_CIS: Attagene CIS-FACTORIAL HepG2 Assay for human Forkhead box A2 (FOXA2) (AID 2282942); settings: HepG2 cis-reporter transcription factor activity, 24 h; actives raise or lower the signal
# How it was run: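 HepG2 transiently transfected with a multiplexed cis-promoter reporter library read endogenous FOXA2 activity. After 24 h compound exposure, reporter mRNA was quantified by RT-PCR, HpaI digestion and capillary electrophoresis. Bidirectional fit against DMSO.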
# [9] = ATG_FoxO_CIS: Attagene CIS-FACTORIAL HepG2 Assay for human Forkhead box O (FoxO) (AID 2282943); settings: HepG2 Attagene cis-reporter, FoxO element, mRNA; actives raise or lower the signal
# How it was run: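 24 h chemical exposure, HepG2 with transient cis-MRTU transfection. RNA extraction, oligo(dT) RT, reporter-specific PCR, primer-extension labelling, HpaI digestion, CE fragment analysis; bidirectional fit, DMSO baseline.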
# [10] = ATG_GATA_CIS: Attagene CIS-FACTORIAL HepG2 Assay for human GATA Binding Protein (AID 2282944); settings: HepG2 GATA cis-element reporter, Attagene multiplex mRNA; actives raise or lower the signal
# How it was run: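 HepG2 cells transiently transfected with multiplexed cis-element reporter units reflecting endogenous transcription factor activity; reporter mRNA measured after 24 h dosing by RT-PCR, 6-FAM labeling, HpaI digestion and capillary electrophoresis. Bidirectional fitting versus DMSO baseline.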
# Sequence of Hepatocyte nuclear factor 3-beta (Homo sapiens) (Q9Y261 whole entry, looked up): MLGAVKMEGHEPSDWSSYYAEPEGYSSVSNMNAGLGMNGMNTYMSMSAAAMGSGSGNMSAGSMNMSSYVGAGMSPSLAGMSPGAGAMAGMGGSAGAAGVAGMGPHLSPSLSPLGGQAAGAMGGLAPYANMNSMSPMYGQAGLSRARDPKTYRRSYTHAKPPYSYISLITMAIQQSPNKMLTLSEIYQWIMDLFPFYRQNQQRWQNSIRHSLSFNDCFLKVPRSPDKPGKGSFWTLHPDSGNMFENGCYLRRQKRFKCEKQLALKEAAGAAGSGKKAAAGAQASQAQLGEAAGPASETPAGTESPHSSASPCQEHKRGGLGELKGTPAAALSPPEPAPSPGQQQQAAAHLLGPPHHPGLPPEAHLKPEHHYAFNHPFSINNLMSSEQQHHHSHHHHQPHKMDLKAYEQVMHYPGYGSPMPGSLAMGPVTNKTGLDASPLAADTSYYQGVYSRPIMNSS
# Sequence of Transcription factor E2F1 (Homo sapiens) (Q01094 whole entry, looked up): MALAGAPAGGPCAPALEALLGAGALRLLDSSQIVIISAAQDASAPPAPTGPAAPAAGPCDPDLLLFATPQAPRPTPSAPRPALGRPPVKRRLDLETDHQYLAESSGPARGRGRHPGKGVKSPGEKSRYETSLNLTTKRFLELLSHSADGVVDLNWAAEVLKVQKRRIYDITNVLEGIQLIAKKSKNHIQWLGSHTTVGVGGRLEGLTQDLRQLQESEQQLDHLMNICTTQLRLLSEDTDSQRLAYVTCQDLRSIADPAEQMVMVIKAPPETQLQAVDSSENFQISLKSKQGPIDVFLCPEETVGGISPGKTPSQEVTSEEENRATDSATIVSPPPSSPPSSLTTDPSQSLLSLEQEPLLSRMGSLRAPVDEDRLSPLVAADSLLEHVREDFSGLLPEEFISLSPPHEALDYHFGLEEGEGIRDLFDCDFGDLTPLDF
Compound,outcome [1],outcome [2],outcome [3],outcome [4],outcome [5],outcome [6],outcome [7],outcome [8],outcome [9],outcome [10],AC50 [6],AC50 [2],AC50 [4]
FC(F)(F)C(F)(F)C(F)(F)CI,inactive,inactive,inactive,inactive,inactive,inactive,inactive,inactive,inactive,inactive,–,–,–
FC(F)(Br)C(F)(F)C(F)(F)C(F)(F)C(F)(F)C(F)(F)Br,inactive,inactive,inactive,inactive,inactive,–,inactive,inactive,inactive,inactive,8.15 µM (active),–,–
C=C(C)C(=O)OCC(F)(F)C(F)(F)C(F)(F)C(F)(F)C(F)(F)C(F)(F)C(F)(F)F,inactive,inactive,inactive,inactive,inactive,–,inactive,inactive,inactive,inactive,16.2 µM (active),–,–
O=C(CC(=O)C(F)(F)C(F)(F)F)C(F)(F)F,inactive,inactive,inactive,inactive,inactive,inactive,inactive,inactive,inactive,inactive,–,–,–
FC(F)(F)C(F)(F)CNCC(F)(F)C(F)(F)F,inactive,inactive,inactive,inactive,inactive,inactive,inactive,inactive,inactive,inactive,–,–,–
CCCCNc1ccccc1,inactive,inactive,inactive,inactive,inactive,inactive,inactive,inactive,inactive,inactive,–,–,–
CNC(=S)NC,inactive,inactive,inactive,inactive,inactive,inactive,inactive,inactive,inactive,inactive,–,–,–
C#C[C@]1(O)CC[C@H]2[C@@H]3CCc4cc(OC)ccc4[C@H]3CC[C@@]21C,inactive,inactive,inactive,inactive,inactive,–,inactive,inactive,inactive,inactive,0.00935 µM (active),–,–
Nc1ccc([N+](=O)[O-])cc1O,inactive,inactive,inactive,inactive,inactive,inactive,inactive,inactive,inactive,inactive,–,–,–
CCCCCCOC(=O)c1ccccc1O,inactive,inactive,inactive,inactive,inactive,–,inactive,inactive,inactive,inactive,31.4 µM (active),–,–
FC(F)(F)C(F)(F)C(F)(F)C(F)(F)C(F)(F)C(F)(F)C(F)(F)I,inactive,inactive,inactive,inactive,inactive,–,inactive,inactive,inactive,inactive,5.59 µM (active),–,–
C(=C(c1ccccc1)c1ccccc1)c1ccccc1,inactive,inactive,inactive,inactive,inactive,–,inactive,inactive,inactive,inactive,0.0294 µM (active),–,–
C=C(C)C(=O)OCC(F)(F)C(F)(F)C(F)(F)F,–,inactive,inactive,inactive,inactive,inactive,inactive,inactive,inactive,inactive,30.8 µM (active),–,–
C=CC(=O)OCC(F)(F)C(F)(F)C(F)(F)C(F)(F)COC(=O)C=C,inactive,–,inactive,–,inactive,inactive,inactive,inactive,inactive,inactive,–,34.9 µM (active),63 µM (active)
CCC(=O)OCCc1ccccc1,inactive,inactive,inactive,inactive,inactive,inactive,inactive,inactive,inactive,inactive,–,–,–
O=P(O)(O)OCCC(F)(F)C(F)(F)C(F)(F)C(F)(F)C(F)(F)C(F)(F)F,inactive,inactive,inactive,inactive,inactive,–,inactive,inactive,inactive,inactive,18.3 µM (active),–,–
CCCCCC=O,inactive,inactive,inactive,inactive,inactive,inactive,inactive,inactive,inactive,inactive,–,–,–
FC(F)(F)C(F)(F)C(F)(F)C(F)(F)C(F)(F)C(F)(F)C(F)(F)C(F)(F)F,inactive,inactive,inactive,inactive,inactive,inactive,inactive,inactive,inactive,inactive,–,–,–
Oc1ccc(Nc2ccccc2)cc1,inactive,–,inactive,inactive,inactive,–,inactive,inactive,inactive,inactive,8.42 µM (active),100 µM (active),–
CCCCCCCCC(F)(F)C(F)(F)C(F)(F)C(F)(F)C(F)(F)C(F)(F)F,–,inactive,inactive,inactive,inactive,inactive,inactive,inactive,inactive,inactive,–,–,–
O=C(O)C=C(C(F)(F)F)C(F)(F)F,inactive,inactive,inactive,inactive,inactive,inactive,inactive,inactive,inactive,inactive,–,–,–
O=C(OCCOCCOCCOC(=O)c1ccccc1)c1ccccc1,inactive,inactive,inactive,inactive,inactive,–,inactive,inactive,inactive,inactive,0.62 µM (active),–,–
CCN(CC)c1ccc2c(C)cc(=O)oc2c1,inactive,inactive,inactive,inactive,inactive,inactive,inactive,inactive,inactive,inactive,–,–,–
CCCCCCC(C)OC(=O)CCCCC(=O)OC(C)CCCCCC (centres undefined),–,inactive,inactive,inactive,inactive,inactive,inactive,inactive,inactive,inactive,–,–,–

Compound,outcome [1],outcome [2],outcome [3],outcome [4],outcome [5],outcome [6],outcome [7],outcome [8],outcome [9],outcome [10],AC50 [6],AC50 [2],AC50 [4]
CCCCCCCCCCCCCCCC[N+](C)(C)Cc1ccccc1,–,–,inactive,inactive,inactive,inactive,inactive,inactive,inactive,inactive,–,47.1 µM (active),–
Cc1ccc(S(=O)(=O)NCl)cc1,–,inactive,inactive,inactive,inactive,inactive,inactive,inactive,inactive,inactive,–,–,–
O=C(O)C(F)(F)C(F)(F)OC(F)(F)F,–,inactive,inactive,inactive,inactive,inactive,inactive,inactive,inactive,inactive,–,–,–
C=CC(=O)OCC(F)(F)C(F)(F)C(F)(F)C(F)(F)C(F)(F)C(F)(F)C(F)(F)F,–,inactive,inactive,inactive,inactive,–,inactive,inactive,inactive,inactive,21 µM (active),–,–
O=C(O)C(F)(F)C(F)(F)F,–,inactive,inactive,inactive,inactive,inactive,inactive,inactive,inactive,inactive,–,–,–
FC1CC(F)(F)C(F)(F)C1(F)F (centres undefined),–,inactive,inactive,inactive,inactive,inactive,inactive,inactive,inactive,inactive,–,–,–
c1ccc(-c2ccccc2-c2ccccc2)cc1,–,inactive,inactive,inactive,inactive,–,inactive,inactive,inactive,inactive,3.47 µM (active),–,–
OCC(F)(F)C(F)(F)C(F)(F)C(F)(F)C(F)(F)C(F)F,–,inactive,inactive,inactive,inactive,–,inactive,inactive,inactive,inactive,6.1 µM (active),–,–
CC/C=C\CCOC(C)=O,–,inactive,inactive,inactive,inactive,inactive,inactive,inactive,inactive,inactive,–,–,–
O=C(O)C(F)(F)C(F)(F)C(F)F,–,inactive,inactive,inactive,inactive,inactive,inactive,inactive,inactive,inactive,–,–,–
OCCCC(F)(F)C(F)(F)C(F)(F)F,–,inactive,inactive,inactive,inactive,inactive,inactive,inactive,inactive,inactive,–,–,–
CC(C)OC(=O)c1ccccc1C(=O)OC(C)C,–,inactive,inactive,inactive,inactive,–,inactive,inactive,inactive,inactive,27.7 µM (active),–,–
Cc1ccc(S(=O)(=O)OCC(F)(F)C(F)(F)C(F)(F)C(F)(F)C(F)(F)C(F)F)cc1,–,inactive,inactive,inactive,inactive,inactive,inactive,inactive,inactive,inactive,–,–,–
CC(=O)Nc1ccc(N=Nc2cc(C)ccc2O)cc1,–,inactive,inactive,inactive,inactive,inactive,inactive,inactive,inactive,inactive,–,–,–
O=C(O)C(F)(F)C(F)(F)C(F)(F)C(F)(F)C(F)(F)C(F)(F)C(F)(F)C(F)(F)C(F)(F)C(F)F,–,inactive,inactive,inactive,inactive,–,inactive,inactive,inactive,inactive,26.3 µM (active),–,–
O=C(O)C(F)(F)C(F)(F)C(F)(F)C(F)(F)C(F)(F)C(F)(F)C(F)(F)C(F)(F)Cl,–,inactive,inactive,–,inactive,–,inactive,inactive,inactive,inactive,15.4 µM (active) and 21.7 µM (active),–,50 µM (active) and 64.8 µM (active)
Nc1ccc(S(=O)(=O)Nc2nccs2)cc1,–,inactive,inactive,inactive,inactive,inactive,inactive,inactive,inactive,inactive,–,–,–
O=C(O)C(F)(F)C(F)(F)C(F)(F)C(F)(F)C(F)(F)C(F)(F)C(F)(F)C(F)(F)C(F)(F)C(F)(F)C(F)(F)C(F)(F)C(F)(F)F,–,inactive,inactive,inactive,inactive,inactive,inactive,inactive,inactive,inactive,–,–,–
FC(F)(F)C(F)(F)C(F)(F)C(F)(F)C(F)(F)C(F)(F)C(F)(F)Br,–,inactive,inactive,inactive,inactive,inactive,inactive,inactive,inactive,inactive,–,–,–
CN(C)Cc1ccccc1O,–,inactive,inactive,inactive,inactive,inactive,inactive,inactive,inactive,inactive,–,–,–
c1ccc(B(c2ccccc2)c2ccccc2)cc1,–,–,inactive,inactive,inactive,–,inactive,inactive,inactive,inactive,9.96 µM (active),160 µM (active),–
O=S(=O)(O)c1ccc2ccccc2c1,–,inactive,inactive,inactive,inactive,inactive,inactive,inactive,inactive,inactive,–,–,–
CC(CCl)OP(=O)(OC(C)CCl)OC(C)CCl (centres undefined),–,inactive,inactive,inactive,inactive,inactive,inactive,inactive,inactive,inactive,–,–,–
O=S(=O)(O)C(F)(F)C(F)(F)C(F)(F)C(F)(F)C(F)(F)C(F)(F)C(F)(F)F,–,inactive,inactive,inactive,inactive,–,inactive,inactive,inactive,inactive,48.4 µM (active) and 69.9 µM (active),–,–
